Dicer processing = inhibitors of Dicer pre-microRNA processing, primary screen, biochemical, cat-ELCCA, chemiluminescence; Endoribonuclease Dicer (Homo sapiens), Q9UPY3; cat-ELCCA pre-miR-21 Dicer processing; stronger effect = higher value; 6% of 47,000 active; AID 1347074, 2019; z-score at 25 µM; in the data active = z-score above about 3, passing the limit was not always enough;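 also: plate controls were vehicle for no effect and no enzyme for full effect; higher signal means more uncleaved substrate so more Dicer inhibition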
Numbers without * were called inactive. Many of the other results were omitted from the sample, so hits are more common in it than they were.

Cc1cc(NC(=O)c2sc3nc4c(cc3c2N)CCCCCC4)no1 was read as Dicer processing 2.2.
For Cc1[nH]c2ccccc2c1C(=O)CSc1nnc(C2CCCCC2)n1C the results were Dicer processing 1.4.
COc1cc(C2Nc3ccccc3NC3=C2C(=O)CC(c2ccc(OC)c(OC)c2)C3)ccc1O (stereo not drawn) was read as Dicer processing -0.72.
Screening COc1ccc(-c2cc(OC(=O)c3ccc(Cl)cc3)c3c(C)oc(C)c3c(=O)c2)cc1 returned Dicer processing 1.7.
`CC(C)(C)NC(=O)c1cnn2c1NC(c1ccc(F)cc1)CC2C(F)(F)F` (stereo not drawn) gave Dicer processing 1.6.
Screening C1=CC2c3c(ccc4ccccc34)NC(c3ccccc3)C2C1 (stereo not drawn) returned Dicer processing 6.5.
`COc1cccc2c1OC(c1cccnc1)N1N=C(c3cc(Cl)ccc3O)CC21` (stereo not drawn) gave Dicer processing 1.1.
For O=C(Oc1ccc2c(=O)c(-c3ccc(Cl)cc3)c(C(F)(F)F)oc2c1)N1CCOCC1 the results were Dicer processing 4*.
Screening O=S(=O)(c1ccc(-c2oc3cc(S(=O)(=O)N4CCCCC4)ccc3c2Cl)cc1)N1CCCCC1 returned Dicer processing 2.
`FC(F)(F)Oc1ccc(NCn2nnc3ccccc32)cc1` gave Dicer processing 3.6*.
Screening COCCN1CNc2c(c(=O)n(C)c(=O)n2C)C1 returned Dicer processing 3.5*.
For COc1ccc(-c2nc3cc(NS(=O)(=O)c4ccccc4)ccc3o2)cc1Br the results were Dicer processing 1.1.
For COc1cccc2c1C(=O)c1c(O)c3c(c(O)c1C2=O)C[C@@](O)(C(=O)CO)C[C@@H]3O[C@@H]1C[C@H](N)[C@@H](O)[C@H](C)O1 the results were Dicer processing 0.77.
COC(=O)c1sc(N2C(=O)C(O)=C(C(=O)c3cccs3)C2c2ccc(C(C)C)cc2)nc1C (stereo not drawn) was read as Dicer processing 2.4.
`CS(=O)(=O)n1nc(-c2ccco2)nc1SCc1ccccc1` gave Dicer processing 2.2.
Screening CCOC(=O)CN1C(=O)C(O)(CC(=O)c2ccc3c(c2)OCO3)c2ccccc21 (stereo not drawn) returned Dicer processing 0.9.
Screening CN1c2ccsc2C(=O)/C(=C\Nc2ccccc2Cl)S1(=O)=O returned Dicer processing -0.04.
Screening COc1ccccc1C1CCN(c2ccc(C(F)(F)F)cc2[N+](=O)[O-])CC1 returned Dicer processing 0.04.
`O=C1CSC(=S)N1CCc1ccccc1` gave Dicer processing -0.6.
N=C(N)c1cc(Cl)cc(Cl)c1 was read as Dicer processing -0.57.
Screening FC(F)(F)Oc1ccc(CSc2nc3cc(Cl)c(Cl)cc3[nH]2)cc1 returned Dicer processing -0.5.
O=C(O/N=C(\Cn1nnc(N2CCCCC2)n1)c1ccc(Cl)cc1)c1ccc(Cl)cc1Cl was read as Dicer processing 0.72.
COc1ccc(Nc2nc(-c3c(C)nc4ccccn34)cs2)cc1 was read as Dicer processing 3.6*.
For CCN(C(=S)Nc1ccc(OC)cc1)c1ccccc1 the results were Dicer processing 1.1.
`CC(C)(C)c1ccc(C(=O)Nc2cccc3[nH]ccc23)cc1` gave Dicer processing 36.
`CSc1ccc(Cl)cc1NC(=O)c1c(C)noc1C` gave Dicer processing 16.
COc1ccc(C2CC(=O)c3cnn(-c4nc(C)cc(C)n4)c3C2)cc1OC (stereo not drawn) was read as Dicer processing -0.72.
Screening NC(=S)NNc1ccc(Cl)c(Cl)c1 returned Dicer processing 2.3.
Screening Cn1c(=O)n(CC(=O)O)c(=O)c2c1nc1n2CCN1c1ccc(F)cc1 returned Dicer processing 5.4*.
For c1ccc2c(Sc3ncnc4sccc34)cccc2c1 the results were Dicer processing -2.6.
Screening NC(=O)C1CCN(C(=O)N2c3ccccc3Sc3ccccc32)CC1 returned Dicer processing 2.2.
Screening COc1cc(C2C(C(=O)OCC(C)C)=C(C)NC3=C2C(=O)CC(c2cccs2)C3)ccc1O (stereo not drawn) returned Dicer processing 1.6.
For O=C1NC(c2ccccc2OCc2ccccc2)Nc2sc3c(c21)CCCC3 (stereo not drawn) the results were Dicer processing 4.3.
O=C(Nc1ccc(OC(F)(F)F)cc1)Nc1cc(C(F)(F)F)ccn1 was read as Dicer processing -0.41.
CCOC(=O)C1=NOC2C(=O)N(c3ccc(Cl)cc3)C(=O)C12 (stereo not drawn) was read as Dicer processing 3.7*.
`N#Cc1c(OCC(F)(F)F)ccc(S(=O)(=O)Oc2cccc(C(F)(F)F)c2)c1OCC(F)(F)F` gave Dicer processing 0.08.
`CCS(=O)(=O)n1nc(-c2ccccc2)nc1N` gave Dicer processing 3.3*.
For COc1ccc2c(c1)CCc1sc(NC(C)=O)nc1-2 the results were Dicer processing 3.5*.
Screening CC(C)(C)c1ccc(NC(=O)Nc2sccc2-n2cccc2)cc1 returned Dicer processing 6.4*.
Screening COc1cc(-n2c(SCC(=O)c3ccc(Cl)cc3)nc3ccccc3c2=O)c(OC)cc1Cl returned Dicer processing 3.8*.
Screening Cc1cc(C)n2c(SCC(=O)O)nnc2n1 returned Dicer processing -0.62.
For COc1ccccc1C(=O)Oc1ccc2oc(=O)sc2c1 the results were Dicer processing 2.2.
Screening CC(C)c1ccc(C(=O)CC2(O)C(=O)N(C)c3ccccc32)cc1 (stereo not drawn) returned Dicer processing 1.7.
CC1=C(C(=O)OCC2CCCO2)C(c2cccc(Br)c2)C2=C(CCCC2=O)N1 (stereo not drawn) was read as Dicer processing 1.5.
O=C1CCCc2c1cc(C(=O)NC1CCSC1=O)c(=O)n2-c1ccccc1 (stereo not drawn) was read as Dicer processing 1.2.
CCOc1ccc(C2C(C(=O)OCCSCC)=C(C)NC3=C2C(=O)CCC3)cc1 (stereo not drawn) was read as Dicer processing 0.51.
`O=C(O)CCCC(=O)N1CCc2c([nH]c3ccccc23)C1C(F)(F)F` (stereo not drawn) gave Dicer processing -0.64.
Cc1nn2c3ccccc3n(CCN3CCCCC3)c2nc1=O was read as Dicer processing 3.1*.
COc1cc(C2Nc3cccc4cccc(c34)N2)ccc1OCc1ccccc1 was read as Dicer processing 2.9.
Screening COc1nc2c(c(-c3cccs3)c1C#N)C(=O)c1ccccc1-2 returned Dicer processing 0.63.
`N/C(=N/S(=O)(=O)c1cc(C(F)(F)F)cc(C(F)(F)F)c1)c1ccc(Cl)cc1` gave Dicer processing 1.9.
Screening Cc1ccc2ccc(C(Nc3ccccn3)c3ccc(N(C)C)cc3)c(O)c2n1 (stereo not drawn) returned Dicer processing 4.4*.
Screening CSc1ccc(C2Nc3ccccc3NC3=C2C(=O)CC(c2ccc4c(c2)OCO4)C3)cc1 (stereo not drawn) returned Dicer processing 4.6*.
Screening CC(=O)n1c2ccccc2c2nc(N)sc21 returned Dicer processing -0.55.
For CN1N=C2c3ccccc3CCC2C1c1ccc(F)cc1 (stereo not drawn) the results were Dicer processing 0.59.
O=C(Cn1c(=O)sc2ccccc21)NCc1ccccc1 was read as Dicer processing 0.61.
CCCOC(=O)C(C)Nc1n[nH]c(=O)[nH]c1=O (stereo not drawn) was read as Dicer processing 0.6.
